Counter-ions that a name gives are not always drawn.
Key:
Test in all cases: thermal shift delta Tm vs DMSO control; higher = stronger stabilization (binding)
Conditions in all cases: 12.5 µM; protein concentration 2 µM
[1] = tested on: LOC_OS01G57100-cb003
Procedure, shortened: (§1)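 Rice kinase domain constructs, made in E. coli and purified, were placed in 96-well plates at 2 μM in 19.5 μl of 100 mM potassium phosphate pH 7.5, 150 mM NaCl, 10% glycerol and 5 × SYPRO Orange, with compound in DMSO. A temperature ramp from 25°C to 95°C at 0.05°C/s was used for differential scanning fluorimetry. The melting temperature shift is a triplicate mean compared with DMSO-only protein, derived from Boltzmann fits.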

[2] = tested on: LOC_OS01G60330-cb001
Procedure, shortened: as §1

[3] = tested on: LOC_OS01G60700-cb002
Procedure, shortened: as §1

[4] = tested on: LOC_OS01G63280-cb003
Procedure, shortened: as §1

[5] = tested on: LOC_OS01G67340-cb003
Procedure, shortened: as §1

[6] = tested on: LOC_OS01G70970-cb002
Procedure, shortened: as §1

[7] = tested on: LOC_OS02G07810-cb001
Procedure, shortened: as §1

[8] = tested on: LOC_OS02G08530-cb003
Procedure, shortened: as §1

[9] = tested on: LOC_OS02G14120-cb001
Procedure, shortened: as §1

[10] = tested on: LOC_OS02G17970-cb001
Procedure, shortened: as §1
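Also: purified Escherichia coli-expressed rice kinase domain construct.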

SMILES | thermal shift delta Tm [1] [°C] | thermal shift delta Tm [2] [°C] | thermal shift delta Tm [3] [°C] | thermal shift delta Tm [4] [°C] | thermal shift delta Tm [5] [°C] | thermal shift delta Tm [6] [°C] | thermal shift delta Tm [7] [°C] | thermal shift delta Tm [8] [°C] | thermal shift delta Tm [9] [°C] | thermal shift delta Tm [10] [°C]
Cc1ccc(Nc2nccc(N(C)c3ccc4c(C)n(C)nc4c3)n2)cc1S(N)(=O)=O [Pazopanib] | 0.76 | 3.85 | 1.11 | 0.59 | 0.96 | 0.44 | 0.68 | 1.82 | 3.43 | 0.74
C=C[C@@](C)(/C=C/c1ccc(O)cc1)CCC=C(C)C [Bakuchiol] | -0.4 | 0.36 | 0.05 | 0.51 | -0.02 | 0.49 | -0.84 | 0.6 | 0.29 | 0.27
COc1ncc(-c2ccc3nccc(-c4ccnnc4)c3c2)cc1NS(=O)(=O)c1ccc(F)cc1F | 2.01 | 0.36 | 1.17 | 0.66 | 1.24 | 0.34 | 1.43 | 0.74 | 0.78 | 1.75
Cn1cnc(N)c2ncnc1-2 [3-Methyladenine (3-MA)] | 1.89 | 1.27 | 0.77 | 0.22 | -0.29 | 0.22 | 0.96 | 1.08 | 0.61 | 0.34
C[C@@H]1CN(CC(=O)Nc2ccc3c(c2)Cc2cccc(-c4cc(=O)cc(N5CCOCC5)o4)c2S3)C[C@H](C)O1 | 1.01 | 0.66 | 0.34 | 0.3 | 0 | -0.1 | 0.97 | 0.73 | 0.18 | 0.49
Cn1cnc2c(F)c(Nc3ccc(Br)cc3F)c(C(=O)NOCCO)cc21 | 0.75 | 0.73 | 1.26 | 0.46 | 0.06 | 0.46 | 1.12 | 0.93 | -0.02 | 1.34
CO[C@H]1C[C@@H]2CC[C@@H](C)[C@@](O)(O2)C(=O)C(=O)N2CCCC[C@H]2C(=O)O[C@H]([C@H](C)C[C@@H]2CC[C@@H](OC(=O)C(C)(CO)CO)[C@H](OC)C2)CC(=O)[C@H](C)/C=C(\C)[C@@H](O)[C@@H](OC)C(=O)[C@H](C)C[C@H](C)/C=C/C=C/C=C/1C | 1.06 | 1.91 | 0.66 | 0.23 | -0.48 | 0.3 | 0.33 | 0.57 | 0.93 | 0.36
O=C1Nc2ccccc2/C1=C1/Nc2ccccc2C1=O [Indirubin] | 0.93 | 1.8 | 2.12 | 0.55 | 0.71 | 0.76 | 1.4 | 1.85 | -0.51 | 0.97
COc1ccc(-c2cc3nccn3c(Nc3ncccc3C(N)=O)n2)cc1OC | 0.13 | 1.34 | 1.05 | 1.03 | 0.74 | 0.22 | 0.81 | 3.01 | 3.03 | 0.79
N#Cc1c(NC(=O)c2cccc3ccccc23)sc2c1CCCC2 [JNK Inhibitor IX] | 1.35 | 1.18 | 0.63 | -0.18 | 0.34 | 0 | 0.12 | 0.47 | -0.31 | 0.76
CCNC(=O)C#Cc1ccc2c(C(=Nc3ccc(CN(C)C)cc3)c3ccccc3)c(O)[nH]c2c1 | -0.26 | 0.78 | 0.32 | 0.72 | 1.01 | 13.4 | 0.15 | 2.16 | 0.91 | 0.63
Cc1cc(Nc2ncc(Cl)c(Nc3ccccc3S(=O)(=O)C(C)C)n2)c(OC(C)C)cc1C1CCNCC1 [Ceritinib (LDK378)] | 1.94 | 0.68 | 1.4 | 0.34 | 0.19 | 0.94 | 0.36 | 5.56 | 1.28 | 0.2
CN1CCN(Cc2ccc(NC(=O)Nc3ccc(Oc4ccnc(N)n4)cc3)cc2C(F)(F)F)CC1 | -0.21 | 0.73 | 1.34 | 8.29 | 0.95 | 2.3 | 0.57 | 2.59 | 6.74 | 1
CC(C)c1ccc2oc3nc(N)c(C(=O)O)cc3c(=O)c2c1 [Amlexanox] | 1.39 | 3.07 | 0.37 | 0.05 | 0.99 | 4.3 | 0.24 | 1.49 | 0.32 | -0.09
COc1cc2nccc(Oc3ccc(NC(=O)C4(C(=O)Nc5ccc(F)cc5)CC4)cc3)c2cc1OC | 1.05 | 2.17 | 1.12 | 1.29 | 0.96 | 1.37 | 1.4 | 1.21 | 5.23 | 0.76
CNC(=O)c1ccc(-c2cnc3ncc(Cc4ccc5ncccc5c4)n3n2)cc1F | 0.49 | -0.8 | 0.39 | 0.07 | 0.32 | -0.18 | 0.83 | 0.3 | -0.02 | 0.26
Nc1[nH]nc2nnc(-c3c(-c4ccccc4)nn4ccccc34)cc12 | 1.13 | 1.24 | 0.92 | 0.4 | 0.72 | 0.68 | -0.25 | 2.11 | 0.36 | 0.87
CC(C)c1cnn2c(NCc3ccccc3-n3cccn3)nc(OC3CCCNC3)nc12 (stereo not given) | 0.42 | 1.35 | 1.26 | 0.47 | 0.65 | 0.27 | 0.85 | 0.74 | -0.11 | 2.44
CN1CCN(c2cccc(Nc3nc4c(-c5ccc(S(C)(=O)=O)cc5)cccn4n3)c2)CC1 | 0.76 | 13.8 | 0.45 | 0.49 | 1.35 | 0.37 | 0.59 | 1.34 | 6.3 | 0.48
CO[C@@H](C(=O)N1Cc2[nH]nc(NC(=O)c3ccc(N4CCN(C)CC4)cc3)c2C1)c1ccccc1 | 0.28 | 1.12 | 0.4 | 0.57 | -0.26 | 1.38 | 0.65 | 0.25 | 9.66 | 0.37
NC(=O)c1cnc2[nH]ccc2c1N[C@@H]1[C@@H]2CC3C[C@H]1C[C@@](O)(C3)C2 | 0.13 | 10.2 | 1.43 | 3.87 | 3.53 | 6.42 | 0.39 | 3 | 6.44 | 0.82
CCOc1ccn(-c2ccc(F)cc2)c(=O)c1C(=O)Nc1ccc(Oc2ccnc(N)c2Cl)c(F)c1 | 1.62 | 0.89 | 0.32 | 6.59 | 0.42 | 0.37 | 1.56 | 1.41 | 4.74 | 1.32
C#Cc1cccc(Nc2ncnc3cc(OCCOC)c(OCCOC)cc23)c1 [Erlotinib] | -0.31 | -0.11 | 0.43 | -0.09 | 0.02 | 0.34 | -0.06 | 0.9 | 1.45 | 0.75

SMILES | thermal shift delta Tm [1] [°C] | thermal shift delta Tm [2] [°C] | thermal shift delta Tm [3] [°C] | thermal shift delta Tm [4] [°C] | thermal shift delta Tm [5] [°C] | thermal shift delta Tm [6] [°C] | thermal shift delta Tm [7] [°C] | thermal shift delta Tm [8] [°C] | thermal shift delta Tm [9] [°C] | thermal shift delta Tm [10] [°C]
C[C@@]1(C(=O)Nc2ccc(F)nc2)CCCN1c1nc(Nc2cc(C3CC3)n[nH]2)c2cccn2n1 | 0.92 | -2.64 | 0.85 | 0.6 | -0.49 | 1.02 | 1.05 | 0.71 | 8.77 | 0.26
Cc1cnc(Nc2ccc(N3CCN(C)CC3)cc2)nc1Nc1cccc(S(=O)(=O)NC(C)(C)C)c1 | 2.09 | 2.84 | 1.28 | 0.46 | 1.05 | 3.63 | 0.9 | 3.06 | 8.37 | 1.17
O=C(Nc1nccs1)C(c1cc(F)ccc1O)N1Cc2ccccc2C1=O (stereo not given) | 0.29 | 1.19 | 0.64 | -0.09 | 1.06 | 0.42 | 0.12 | 0.39 | 0.47 | 0.37
O=c1ncn2nc(Sc3ccc(F)cc3F)ccc2c1-c1c(Cl)cccc1Cl | 1.7 | 0.91 | 0.86 | 0.47 | -0.29 | 0.12 | 0.79 | 0.67 | 0.31 | 0.56
O=C1NC(=O)[C@@H](c2cn3c4c(cccc24)CCC3)[C@@H]1c1c[nH]c2ccccc12 [Tivantinib (ARQ 197)] | 1.7 | 0.74 | 0.02 | 0.24 | 0.37 | 0.39 | 0.91 | 0.76 | 0.16 | 0.24
C#Cc1cccc(Nc2ncnc3cc(OC)c(OCCCCCCC(=O)NO)cc23)c1 | 0.24 | 0.19 | 0.52 | 0.06 | -0.47 | 0.22 | 0.79 | 0.57 | 1.05 | 0.31
COCCOc1cnc2ccn([C@H](C)c3nnc4c(F)cc(-c5cnn(C)c5)cn34)c(=O)c2c1 | 0.7 | -0.01 | 0.32 | 0.22 | 0.31 | 0.36 | 0.15 | 0.71 | 1.22 | 0.15
N#Cc1cnc(Nc2cc(NC[C@H]3CNCCO3)c(C(F)(F)F)cn2)cn1 | 0.46 | 1.05 | 1.23 | 0.31 | 0.67 | 1.58 | 0.2 | 0.87 | 2.96 | 0.44
C[C@@H]1COCCN1c1cc(C2([S@](C)(=N)=O)CC2)nc(-c2cc[nH]c3nccc2-3)n1 | 0.97 | 0.61 | 0.22 | -0.13 | 0.47 | 0.14 | 0.56 | 0.49 | 0.92 | 0.47
Cn1ncc(Cl)c1-c1cc(C(=O)N[C@H](CN)Cc2cccc(F)c2)sc1Cl | 0.79 | 0.75 | 0.77 | 0.1 | 0.54 | 0.15 | 0.41 | 0.69 | 1.31 | 0.56
O=c1cc(N2CCOCC2)oc2c(-c3ccccc3)cccc12 | 0.48 | 1.07 | 1.31 | 0.43 | -0.28 | 0.36 | 1.28 | 0.91 | 0.08 | 0.84
COc1ccc(-c2cc3c(C)nc(N)nc3n([C@H]3CC[C@H](OCCO)CC3)c2=O)cn1 | 2.79 | 0.98 | 0.9 | 0.37 | 0.23 | 0.14 | 1.27 | 1.09 | 1.12 | 0.63
CC(C)N(CCC(=O)c1ccc2ccccc2c1)Cc1ccccc1 | 1.6 | -0.95 | 1.89 | -2.65 | -0.6 | -5.39 | 0.33 | -1.55 | -2 | 5.17
CCN1CCN(Cc2ccc(-c3cc4c(N[C@H](C)c5ccccc5)ncnc4[nH]3)cc2)CC1 | 0.7 | 1.5 | 0.28 | 0.52 | -0.08 | 0.5 | 1.12 | 0.67 | 3.81 | 0.8
COc1cc(N2CCN(C)CC2)ccc1Nc1nccc(-c2cn(C)c3cnccc23)n1 | 1.48 | 2 | 1.01 | 0.34 | 0.37 | 0.31 | 0.46 | 3.48 | 5.04 | 0.61
O=C(O)c1ccc(Nc2ncc3c(n2)-c2ccc(Cl)cc2C(c2c(F)cccc2F)=NC3)cc1 | 0.51 | 0.82 | 0.64 | -0.31 | -0.46 | 0.46 | 0.3 | 0.39 | 0.88 | 0.07
CCc1nc(C(N)=O)c(Nc2ccc(N3CCC(N4CCN(C)CC4)CC3)c(OC)c2)nc1NC1CCOCC1 [Gilteritinib (ASP2215)] | 4.25 | 11.5 | 1.96 | 1.07 | 4.03 | 5.09 | 1.35 | 5.51 | 13.1 | 1.65
Nc1ncccc1-c1nc2ccc(-c3ccccc3)nc2n1-c1ccc(C2(N)CCC2)cc1 [Miransertib (ARQ 092) HCl] | -0.19 | 0.58 | -0.42 | -0.11 | 0.08 | 0.38 | -1.04 | 0.49 | 1.05 | -0.46
CCN(CC)CCCC(C)Nc1ccnc2cc(Cl)ccc12 (stereo not given) [Chloroquine Phosphate] | 0.41 | 0.19 | 0.9 | -0.08 | 0.32 | -0.07 | 0.25 | 0.31 | 0.87 | -0.06
Cc1cc2c(F)c(Oc3ncnn4cc(OC[C@@H](C)O)c(C)c34)ccc2[nH]1 | 0.81 | 1.36 | 0.76 | 1.5 | -0.11 | 0.52 | 0.7 | 1.17 | 1.77 | 0.7
Cc1c[nH]c(/C=C2\C(=O)Nc3ccccc32)c1CCC(=O)O | 0.49 | 11.5 | 0.67 | 0.07 | 3.1 | 5.88 | -0.06 | 3.9 | 1.56 | 0.22
Cn1ncc(Cl)c1-c1cc(C(=O)N[C@H](CN)Cc2ccc(F)c(F)c2)oc1Cl | 1.78 | 0.8 | 1.33 | 0.28 | 0.45 | 0.03 | 0.82 | 0.49 | 0.41 | 1.67

Source: the supplement of paper PMC9694430
